Test results reported in the supplement of paper PMC8975748.
Where a name gives a salt, the structure may show the parent alone.

tested on: Saccharomyces cerevisiae BY4741 SeMeCo community; experiment: z-score of subpopulation abundance vs DMSO median, subpopulation auxotrophic for HUM; higher = larger share of this subpopulation than in DMSO controls; details: 10 µM; 24 h; SM minimal medium; subpopulation (auxotrophy): HUM
Description: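 Fluorescent four-plasmid SeMeCo (self-establishing metabolically cooperating S. cerevisiae BY4741 community; plasmids pH-mRuby2, pL-mWasabi, pU-eCFP, pM-TagRFP657) was grown 24 h in minimal SM medium with each Selleck FDA-approved drug at 10 µM in 384-well plates. Cells were fixed and imaged by high-content confocal microscopy. For each auxotrophic subpopulation (and the prototroph), a z-score gives the deviation from the DMSO vehicle-control population median.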

Structure (SMILES)	z-score of subpopulation abundance
NC(=O)c1ncn([C@@H]2O[C@H](CO)[C@@H](O)[C@H]2O)n1 [Ribavirin]	0.49
CCN(CC)C(=O)C1(c2ccccc2)CC1CN (stereo not given) [Milnacipran HCl]	-0.13
Nc1c(Br)cc(Br)cc1CN[C@H]1CC[C@H](O)CC1 [Ambroxol HCl]	-0.94
CN(C)CCCN1c2ccccc2CCc2ccc(Cl)cc21 [Clomipramine HCl]	1.2
CCC(=O)NS(=O)(=O)c1ccc(-c2c(-c3ccccc3)noc2C)cc1 [Parecoxib]	-0.44
Nc1ccc(S(=O)(=O)c2ccc(N)cc2)cc1 [Dapson]	0.6
C[C@@H](c1nc(-c2ccc(C#N)cc2)cs1)[C@](O)(Cn1cncn1)c1cc(F)ccc1F [Isavuconazole]	10.4
CO/N=C(\C(=O)N[C@@H]1C(=O)N2C(C(=O)[O-])=C(C[N+]3(C)CCCC3)CS[C@H]12)c1csc(N)n1 [Cefepime Dihydrochloride Monohydrate]	0.6
CC(=O)O[C@H]1C[C@@]2(C)[C@@H](C[C@@H](O)[C@H]3[C@@]4(C)CC[C@@H](O)[C@@H](C)[C@@H]4CC[C@@]32C)/C1=C(\CCC=C(C)C)C(=O)O [Fusidate Sodium]	1.17
CCCOc1ccc2[nH]c(NC(=O)OC)nc2c1 [Oxibendazole]	1.12
CC[C@@]1(O)C(=O)OCc2c1cc1n(c2=O)Cc2cc3cc(O)ccc3nc2-1 [Hydroxy Camptothecine]	-1.9
CCCCCCCCCC(=O)N[C@@H](Cc1c[nH]c2ccccc12)C(=O)N[C@H](CC(N)=O)C(=O)N[C@@H](CC(=O)O)C(=O)N[C@@H]1C(=O)NCC(=O)N[C@@H](CCCN)C(=O)N[C@@H](CC(=O)O)C(=O)N[C@H](C)C(=O)N[C@@H](CC(=O)O)C(=O)NCC(=O)N[C@H](CO)C(=O)N[C@@H]([C@H](C)CC(=O)O)C(=O)N[C@@H](CC(=O)c2ccccc2N)C(=O)O[C@@H]1C [Daptomycin]	0.77
COc1cc([C@@H]2c3cc4c(cc3[C@@H](O[C@@H]3O[C@@H]5CO[C@@H](c6cccs6)O[C@H]5[C@H](O)[C@H]3O)[C@H]3COC(=O)[C@H]23)OCO4)cc(OC)c1O [Teniposide]	1.08
Cc1c(S(=O)(=O)O)oc2c1C(=O)C(=O)c1c-2ccc2c1CCCC2(C)C [Tanshinone IIA sulfonate (sodium)]	0.71
Cc1c(Nc2ncccc2C(=O)O)cccc1C(F)(F)F [Flunixin Meglumin]	0.12
O=C1CN(/N=C/c2ccc(-c3ccc([N+](=O)[O-])cc3)o2)C(=O)N1 [Dantrolene sodium hemiheptahydrate]	-1.65
CN1CCOC(c2ccccc2)c2ccccc2C1 (stereo not given) [Nefopam HCl]	-0.51
CCN(CC)CCOC(=O)c1ccc(N)cc1 [Procaine]	0.39
CCN1CCC[C@H]1CNC(=O)c1cc(S(N)(=O)=O)ccc1OC [Levosulpiride]	0.24
COc1cc(/C=C/C(=O)N2CCN(CC(=O)N3CCCC3)CC2)cc(OC)c1OC [Cinepazide maleate]	-0.05

Structure (SMILES)	z-score of subpopulation abundance
CC1(C)S[C@@H]2[C@H](NC(=O)[C@H](N)c3ccccc3)C(=O)N2[C@H]1C(=O)O [Ampicillin Trihydrate]	0.13
C[C@H](NCc1ccc(OCc2cccc(F)c2)cc1)C(N)=O [Safinamide]	-0.17
NCCc1ccc(O)c(O)c1 [Dopamine HCl]	-0.77
COc1cc(N)c(Cl)cc1C(=O)NC1CCN(CCCOc2ccc(F)cc2)CC1OC (stereo not given) [Cisapride]	-0.94
CCN1CCN(C(=O)N[C@@H](C(=O)N[C@@H]2C(=O)N3[C@@H]2SC(C)(C)[C@@H]3C(=O)O)c2ccccc2)C(=O)C1=O [Piperacillin Sodium]	0.48
C=CC1=C(C(=O)O)N2C(=O)[C@@H](NC(=O)/C(=N\OCC(=O)O)c3csc(N)n3)[C@H]2SC1 [Cefixime]	-0.75
Cc1ccc(C(=O)C(C)CN2CCCCC2)cc1 (stereo not given) [Tolperisone HCl]	-0.56
NC(=O)OCC(COC(N)=O)c1ccccc1 [Felbamate]	-0.71
CCN(CC)C(=O)N1CCN(C)CC1 [Diethylcarbamazine citrate]	0.13
C=C[C@]1(C)C[C@@H](OC(=O)CS[C@@H]2C[C@H]3CC[C@@H](C2)N3C)[C@]2(C)[C@H](C)CC[C@]3(CCC(=O)[C@H]32)[C@@H](C)[C@@H]1O [Retapamulin]	0.06
C[C@H]1COc2c(C3(N)CC3)c(F)cc3c(=O)c(C(=O)O)cn1c23 [Pazufloxacin mesylate]	-0.08
CCOC(=O)C1=C[C@@H](OC(CC)CC)[C@H](NC(C)=O)[C@@H](N)C1 [Oseltamivir Phosphate]	-1.09
CN1C2CCC1CC(OC(=O)C(O)c1ccccc1)C2 (stereo not given) [Homatropine Bromide]	0
Cc1cc(-c2ccc(/N=N/c3ccc4c(S(=O)(=O)O)cc(S(=O)(=O)O)c(N)c4c3O)c(C)c2)ccc1/N=N/c1ccc2c(S(=O)(=O)O)cc(S(=O)(=O)O)c(N)c2c1O [Evans Blue]	-6.59
COc1c(N2C[C@@H]3CCCN[C@@H]3C2)c(F)cc2c(=O)c(C(=O)O)cn(C3CC3)c12 [Moxifloxacin HCl]	0.22
Cc1cccc(Nc2ccccc2C(=O)O)c1C [Mefenamic Acid]	-0.64
Fc1ccc([C@@H]2CCNC[C@H]2COc2ccc3c(c2)OCO3)cc1 [Paroxetine HCl]	-0.39
NC[C@@H]1O[C@H](O[C@H]2[C@@H](O)[C@H](O[C@@H]3[C@@H](O)[C@H](N)C[C@H](N)[C@H]3O[C@H]3O[C@H](CN)[C@@H](O)[C@H](O)[C@H]3N)O[C@@H]2CO)[C@H](N)[C@@H](O)[C@@H]1O [Neomycin sulfate]	-1.64
Cn1nnnc1SCC1=C(C(=O)O)N2C(=O)[C@@H](NC(=O)[C@H](OC=O)c3ccccc3)[C@H]2SC1 [Cefamandole nafate]	-0.54
OC(c1cc(C(F)(F)F)nc2c(C(F)(F)F)cccc12)C1CCCCN1 (stereo not given) [Mefloquine HCl]	0.3
